Test results as given in PubChem BioAssay AID1159580 (chemical genetic matrix, 2015).
“And” between values parts separate entries of the source, which are not always exact repeats. Equal entries are not always repeated. In all, about 5,500 compounds went through this assay and about 2,000 (36%) were called active. Inconclusive results (about 18%) are left out. No stated cut-off is given here; in the data, active means normalized growth mostly below about 0.91 (no sharp cut-off); inconclusive means no clear call, values can overlap the other calls; inactive means mostly above about 0.92. This is one part of the list.

Assay: chemical genetic growth profiling, strain panel (AID 1159580);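 further: tested at 20 µM; growth read once vehicle control cultures reached saturation at 30 °C; 1 = growth at the plate median or of vehicle wells; lower values mean less growth of the strain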
Details: growth OD

Measured: normalized growth

COc1ccc2c(c1OC)OC[C@@H](c1ccc(OC)c(OC)c1OC)C2
inactive: S. cerevisiae deletion strains, locus YAL013W, strain DEP1, hits give low values 1.01 | S. cerevisiae deletion strains, locus YBR021W, strain FUR4, hits give low values 0.972 | S. cerevisiae deletion strains, locus YBR229C, strain ROT2, hits give low values 1 | S. cerevisiae deletion strains, locus YCL029C, strain bik1, hits give low values 1.01 | S. cerevisiae deletion strains, locus YDL035C, strain GPR1, hits give low values 1.01 | S. cerevisiae deletion strains, locus YDL074C, strain BRE1, hits give low values 0.999 | S. cerevisiae deletion strains, locus YDL101C, strain DUN1, hits give low values 1.01 | S. cerevisiae deletion strains, locus YDL134C, strain PPH21, hits give low values 0.999 | S. cerevisiae deletion strains, locus YDL185W, strain tfp1, hits give low values 1.02 | S. cerevisiae deletion strains, locus YDL192W, strain arf1, hits give low values 1.01 | S. cerevisiae deletion strains, locus YDR101C, strain arx1, hits give low values 1 | S. cerevisiae deletion strains, locus YDR162C, strain NBP2, hits give low values 1 | S. cerevisiae deletion strains, locus YDR318W, strain mcm21, hits give low values 1.03 | S. cerevisiae deletion strains, locus YDR388W, hits give low values 1.01 | S. cerevisiae deletion strains, locus YDR502C, strain sam2, hits give low values 0.996 | S. cerevisiae deletion strains, locus YEL061C, strain CIN8, hits give low values 1.01 | S. cerevisiae deletion strains, locus YER110C, hits give low values 1 | S. cerevisiae deletion strains, locus YER155C, strain BEM2, hits give low values 1.01 | S. cerevisiae deletion strains, locus YER167W, strain BCK2, hits give low values 1.03 | S. cerevisiae deletion strains, locus YGL078C, strain dbp3, hits give low values 1 | S. cerevisiae deletion strains, locus YGL086W, strain mad1, hits give low values 0.994 | S. cerevisiae deletion strains, locus YGL248W, strain PDE1, hits give low values 1.01 | S. cerevisiae deletion strains, locus YGR078C, strain PAC10, hits give low values 0.998 | S. cerevisiae deletion strains, locus YGR135W, strain pre9, hits give low values 0.999 | S. cerevisiae deletion strains, locus YGR252W, strain gcn5, hits give low values 0.976 | S. cerevisiae deletion strains, locus YHR030C, strain SLT2, hits give low values 1.02 and 1.03 | S. cerevisiae deletion strains, locus YHR079C, strain IRE1 (second series), hits give low values 1.01 | S. cerevisiae deletion strains, locus YHR079C, strain IRE1, hits give low values 1.02 | S. cerevisiae deletion strains, locus YHR094C, strain hxt1, hits give low values 1.01 | S. cerevisiae deletion strains, locus YHR129C, strain ARP1, hits give low values 1.02 | S. cerevisiae deletion strains, locus YHR200W, strain rpn10, hits give low values 1.01 | S. cerevisiae deletion strains, locus YIL066C, strain RNR3, hits give low values 1.01 | S. cerevisiae deletion strains, locus YIL073C, strain SPO22, hits give low values 1.03 | S. cerevisiae deletion strains, locus YIL125W, strain kgd1, hits give low values 1 | S. cerevisiae deletion strains, locus YIR030C, strain dcg1, hits give low values 1.01 | S. cerevisiae deletion strains, locus YJL095W, strain BCK1, hits give low values 0.998 and 1.04 | S. cerevisiae deletion strains, locus YJL134W, strain LCB3, hits give low values 1.01 | S. cerevisiae deletion strains, locus YJL168C, strain set2, hits give low values 1.01 | S. cerevisiae deletion strains, locus YJL187C, strain SWE1 (second series), hits give low values 1 | S. cerevisiae deletion strains, locus YJR043C, strain POL32, hits give low values 1.02 | S. cerevisiae deletion strains, locus YJR066W, strain TOR1, hits give low values 0.983 | S. cerevisiae deletion strains, locus YKL009W, strain mrt4, hits give low values 1.01 | S. cerevisiae deletion strains, locus YKL068W, hits give low values 1 | S. cerevisiae deletion strains, locus YKL085W, strain MDH1 (second series), hits give low values 0.993 | S. cerevisiae deletion strains, locus YKL085W, strain MDH1, hits give low values 0.993 | S. cerevisiae deletion strains, locus YKL190W, strain CNB1, hits give low values 1.01 | S. cerevisiae deletion strains, locus YKR001C, strain vps1, hits give low values 1 | S. cerevisiae deletion strains, locus YLR039C, strain RIC1, hits give low values 1.13 | S. cerevisiae deletion strains, locus YLR058C, strain SHM2, hits give low values 1 | S. cerevisiae deletion strains, locus YLR102C, strain apc9, hits give low values 1.02 | S. cerevisiae deletion strains, locus YLR113W, strain HOG1, hits give low values 0.939 | S. cerevisiae deletion strains, locus YLR262C, strain YPT6, hits give low values 1.14 | S. cerevisiae deletion strains, locus YLR268W, strain sec22, hits give low values 0.996 | S. cerevisiae deletion strains, locus YLR330W, strain CHS5, hits give low values 1.01 | S. cerevisiae deletion strains, locus YLR342W, strain FKS1 (second series), hits give low values 1.04 | S. cerevisiae deletion strains, locus YLR371W, strain rom2, hits give low values 1.01 | S. cerevisiae deletion strains, locus YLR418C, strain cdc73, hits give low values 0.988 | S. cerevisiae deletion strains, locus YML016C, strain PPZ1, hits give low values 1.02 | S. cerevisiae deletion strains, locus YML032C, strain rad52, hits give low values 1.02 | S. cerevisiae deletion strains, locus YML124C, strain tub3, hits give low values 1 | S. cerevisiae deletion strains, locus YMR078C, strain ctf18, hits give low values 1 | S. cerevisiae deletion strains, locus YMR223W, strain ubp8, hits give low values 0.999 | S. cerevisiae deletion strains, locus YMR263W, strain SAP30, hits give low values 0.996 | S. cerevisiae deletion strains, locus YMR307W, strain GAS1, hits give low values 0.927 | S. cerevisiae deletion strains, locus YNL067W, strain RPL9B, hits give low values 1.01 | S. cerevisiae deletion strains, locus YNL183C, strain NPR1, hits give low values 0.97 | S. cerevisiae deletion strains, locus YNL233W, strain BNI4, hits give low values 0.997 | S. cerevisiae deletion strains, locus YNL250W, strain rad50, hits give low values 0.998 | S. cerevisiae deletion strains, locus YNL271C, strain bni1, hits give low values 0.999 | S. cerevisiae deletion strains, locus YNL298W, strain CLA4, hits give low values 0.998 | S. cerevisiae deletion strains, locus YNL307C, strain MCK1, hits give low values 1.04 | S. cerevisiae deletion strains, locus YNL322C, strain KRE1, hits give low values 1.01 | S. cerevisiae deletion strains, locus YNR052C, strain pop2, hits give low values 1.02 | S. cerevisiae deletion strains, locus YOL012C, strain htz1 1.06 | S. cerevisiae deletion strains, locus YOL147C, strain pex11, hits give low values 1 | S. cerevisiae deletion strains, locus YOR061W, strain CKA2, hits give low values 1.01 | S. cerevisiae deletion strains, locus YOR069W, strain VPS5, hits give low values 1.01 | S. cerevisiae deletion strains, locus YOR136W, strain idh2, hits give low values 1.01 | S. cerevisiae deletion strains, locus YOR144C, strain elg1, hits give low values 1 | S. cerevisiae deletion strains, locus YOR184W, strain ser1, hits give low values 0.976 | S. cerevisiae deletion strains, locus YOR231W, strain MKK1, hits give low values 1.06 | S. cerevisiae deletion strains, locus YOR316C, strain cot1, hits give low values 1.01 | S. cerevisiae deletion strains, locus YPL241C, strain CIN2, hits give low values 1.01 | S. cerevisiae deletion strains, locus YPL256C, strain CLN2, hits give low values 1.06 | S. cerevisiae deletion strains, locus YPR119W, strain clb2, hits give low values 1 | S. cerevisiae deletion strains, locus YPR141C, strain kar3, hits give low values 1.02 | S. cerevisiae deletion strains, locus YPR163C, strain tif3, hits give low values 1.01 | S. cerevisiae deletion strains, locus YPR167C, strain met16, hits give low values 1.01 | S. cerevisiae deletion strains, strain wtn01, hits give low values 1.02 | S. cerevisiae strains, strain wild type, hits give low values 1.01
